Several values for one entry are separate records, joined by “and”; a condition that tells them apart may be missing. Equal entries are not always repeated. Values without a mark were called inactive. Results filed as inconclusive are left out. Activity calls are given as the source filed them. The call rests on the fitted dose curve; in most records, active means well fitted curve in the direction sought with a large enough effect in the repeat runs; inconclusive means weak or mixed curves; inactive means no such curve, though single readings can be large; an effect the other way counts as inactive or inconclusive.

A short description of assay [1]: A CellTox Green Cytotoxicity Assay to monitor cytotoxicity in HEK293 cells - 32 hour (AID 1224881). Further: nearly all actives have a fitted effect of over 40% in size. Further: potency means the concentration at half of the fitted maximal effect. Summed up: (§1)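 HEK293 cells premixed with CellTox Green dye were seeded at 600 cells/well and left 5 h at 37 C/5% CO2 before pin transfer of 23 nL compound in DMSO. Fluorescence from dye bound to dead-cell DNA was read during 40 h treatment.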
Assay [2] in a line: A CellTox Green Cytotoxicity Assay to monitor cytotoxicity in HepG2 cells - 0 hour (AID 1224882). Further: nearly all actives have a fitted effect of over 35% in size. The essentials: (§2)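 HepG2 cells were seeded together with the CellTox Green dye at 600 cells/well, left 5 h at 37 C/5% CO2, then given compounds in DMSO. Fluorescence from dye bound to dead-cell DNA was read repeatedly over 40 h of treatment at 37 C.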
The nature of assay [3]: A CellTox Green Cytotoxicity Assay to monitor cytotoxicity in HepG2 cells - 32 hour (AID 1224883). Further: nearly all actives have a fitted effect of over 50% in size. Further: potency means the concentration at half of the fitted maximal effect. The essentials: as §2
The nature of assay [4]: A CellTox Green Cytotoxicity Assay to monitor cytotoxicity in HEK293 cells - 8 hour (AID 1224884). Further: nearly all actives have a fitted effect of over 35% in size. The essentials: as §1
Assay [5] in a line: qHTS RealTime-Glo MT Cell Viability Assay in HepG2 cells - 16 hour (AID 1224885). Further: nearly all actives have a fitted effect of over 50% in size. Further: potency means the concentration at half of the fitted maximal effect. The essentials: (§3)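 Cells + NanoLuc/prosubstrate dispensed (600 cells/well) → 5 h at 37 C/5% CO2 → compounds in DMSO transferred → 40 h incubation at 37 C, luminescence read at 0, 8, 16, 24, 32, 40 h.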
Background: Quantitative high-throughput screening tests each substance at several concentrations.

Assay [6] can be described thus: qHTS RealTime-Glo MT Cell Viability Assay in HEK293 cells - 8 hour (AID 1224887). Further: nearly all actives have a fitted effect of over 50% in size. Further: potency means the concentration at half of the fitted maximal effect. Summed up:
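HEK293 cells mixed with RealTime-Glo reagents (NanoLuc plus cell-permeant prosubstrate) at 600 cells/well, preincubated 5 h at 37 C/5% CO2, then given 23 nL compound in DMSO. Nonlytic luminescence from viable cells was read at 0, 8, 16, 24, 32 and 40 h.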

A short description of assay [7]: A CellTox Green Cytotoxicity Assay to monitor cytotoxicity in HEK293 cells - 16 hour (AID 1224888). Further: nearly all actives have a fitted effect of over 35% in size. The essentials: as §1
A short description of assay [8]: A CellTox Green Cytotoxicity Assay to monitor cytotoxicity in HepG2 cells - 8 hour (AID 1224890). Further: nearly all actives have a fitted effect of over 45% in size. Further: potency means the concentration at half of the fitted maximal effect. Summed up: as §2
Assay [9] in a line: qHTS RealTime-Glo MT Cell Viability Assay in HEK293 cells - 24 hour (AID 1224886). Further: nearly all actives have a fitted effect of over 50% in size. Further: potency means the concentration at half of the fitted maximal effect. The essentials:
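Tox21 10K qHTS, HEK293, 600 cells/well, RealTime-Glo reagent co-dispensed with cells; 5 h preincubation, compound by pintool, 37 C, luminescence at 0–40 h.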

Assay [10] can be described thus: qHTS RealTime-Glo MT Cell Viability Assay in HepG2 cells - 0 hour (AID 1224889). Further: nearly all actives have a fitted effect of over 50% in size. Summed up: as §3

Regarding `OC[C@H]1O[C@@H](n2cnc3c(=S)nc[nH]c32)[C@H](O)[C@@H]1O`, the Potency entry in assay [1], in assay [2], in [3], in assay [4], in assay [5] and in assay [6] was “inactive” each time. Also, the Potency entry in assay [7] and in [8] was “inactive” each time.
For the compound `C[C@H]1C[C@H](O)c2ccsc2S1(=O)=O`, the Potency entry in assay [1], in [2], in assay [3], in [4], in assay [5] and in assay [9] was “inactive” each time. The Potency entry in assay [7] and in [8] was “inactive” in each case.
Turning to `Cc1ccc2c(Br)cc(Br)c(O)c2n1`, the Potency entry in [1], in assay [2], in assay [3], in assay [4], in assay [5] and in assay [6] was “inactive” each time. Further, the Potency result in [7] and in assay [8] was “inactive” each time.
Turning to `FC(F)(F)c1ccccc1Cl`, the Potency entry in assay [1], in [2], in [3], in [4], in assay [5] and in assay [9] was “inactive” each time. For the same compound, the Potency entry in assay [7] and in assay [8] was “inactive” throughout.
As to `CN1CCCN=C1COC(=O)C(O)(c1ccccc1)C1CCCCC1` (stereo not given), the Potency entry in assay [1], in assay [2], in assay [3], in [4], in assay [5] and in assay [7] was “inactive” each time. Moreover, the Potency result in assay [10] and in assay [8] was “inactive” in each case.
Consider `Oc1c(I)cc(I)c2cccnc12`, for which the Potency result in [1], in assay [2], in assay [3], in assay [4], in assay [5] and in assay [6] was “inactive” in each case. In addition, the Potency result in assay [7], in [10] and in [8] was “inactive” each time.
For `CC(=O)[C@H]1[C@H](C#N)C[C@H]2[C@@H]3CC=C4C[C@@H](O)CC[C@]4(C)[C@H]3CC[C@@]21C`, the Potency entry in [1], in assay [2], in [3], in [4], in assay [5] and in assay [7] was “inactive” in each case. The Potency result in [8] was “inactive”.
In the case of `Clc1cc(Cl)nc(Cl)n1`, the Potency entry in assay [1], in assay [2], in assay [3], in assay [4], in assay [5] and in assay [9] was “inactive” in each case. The Potency entry in assay [7] and in assay [8] was “inactive” each time.
As for `OCCN1CCN(CCCN2c3ccccc3Sc3ccc(Cl)cc32)CC1`, the Potency in assay [1] is 26.8 µM (active); in assay [3], 16.9 µM (active); in [5], 23.9 µM (active); in assay [9] it was 23.9 µM (active); in [8] it was 23.9 µM (active). The Potency entry in assay [2] is “inactive”.
Consider `C=C(C)[C@@H]1CCC2=CCC[C@@H](C)[C@]2(C)C1`, for which the Potency result in assay [1], in [2], in assay [4], in assay [5], in assay [9] and in [6] was “inactive” in each case. Moreover, the Potency result in assay [7] and in [8] was “inactive” in each case.
Regarding `NC1[C@H]2CN(c3nc4c(cc3F)c(=O)c(C(=O)O)cn4-c3ccc(F)cc3F)C[C@@H]12` (stereo not given in full), the Potency entry in assay [1], in assay [2], in assay [3], in assay [5], in assay [9] and in [6] was “inactive” in each case. In addition, the Potency entry in assay [10] and in assay [8] was “inactive” throughout.
As for `CC(C)C[C@H](NC(=O)[C@H](CCc1ccccc1)NC(=O)CN1CCOCC1)C(=O)N[C@@H](Cc1ccccc1)C(=O)N[C@@H](CC(C)C)C(=O)[C@@]1(C)CO1`, the Potency was 0.301 µM (active) in assay [1], 0.0239 µM (active) in assay [3] and 0.0674 µM (active) in assay [9]. The Potency result in assay [2], in assay [4], in assay [6], in assay [7], in [10] and in assay [8] was “inactive” throughout.
Regarding `CC(=O)N/N=C/c1ccc([N+](=O)[O-])o1`, the Potency entry in [1], in assay [2], in [3], in [4], in [5] and in [6] was “inactive” each time. Besides, the Potency entry in [7] and in assay [8] was “inactive” each time.
On to `C=COCC(C)C`, for which the Potency entry in assay [1], in [2], in [3], in assay [4], in assay [5] and in [7] was “inactive” in each case. The Potency entry in assay [10] and in assay [8] was “inactive” in each case.
`O=C1C(=O)c2ccccc2C(O)=C1C1CCC(c2ccc(Cl)cc2)CC1` (stereo not given): the Potency entry in assay [1], in [2], in [3], in [4], in assay [5] and in assay [9] was “inactive” in each case. Further, the Potency entry in [7] and in assay [8] was “inactive” throughout.
Consider `C[C@@H]1CC(=O)NN=C1c1ccc(NN=C(C#N)C#N)cc1`, for which the Potency result in [1], in assay [2], in assay [4], in assay [9], in assay [6] and in assay [7] was “inactive” throughout. Also, the Potency entry in assay [8] was “inactive”. Moreover, the Potency in assay [3] is 16.9 µM (active) and 10.7 µM (active).
`C/C=C(/C(=C/C)c1ccc(O)cc1)c1ccc(O)cc1`: the Potency result in assay [1], in [2], in [4], in [5], in assay [6] and in assay [7] was “inactive” each time. The Potency was 16.9 µM (active) in [3] and 15.1 µM (active) in [8].
In the case of `CCCCCC#CC(=O)OC`, the Potency result in assay [1], in assay [2], in [3], in assay [4], in assay [5] and in [6] was “inactive” in each case. The Potency result in [7], in assay [10] and in assay [8] was “inactive” each time.
In the case of `Oc1ccc(Cl)c2cccnc12`, the Potency result in [1], in assay [2], in [4], in assay [5], in assay [9] and in assay [6] was “inactive” in each case. Further, the Potency entry in [7], in assay [10] and in [8] was “inactive” each time.
`CC(C)(c1ccccc1)c1ccccc1`: the Potency in assay [1] is 51.1 µM (active). For the same compound, the Potency entry in assay [2], in assay [3], in assay [5], in assay [9], in assay [10] and in assay [8] was “inactive” in each case.
`COc1ccccc1NC(=O)c1cc2ccccc2cc1O`: the Potency entry in assay [1], in [2], in assay [3], in assay [4], in assay [7] and in assay [10] was “inactive” throughout. Moreover, the Potency result in assay [8] is “inactive”. Also, the Potency in assay [9] and in assay [6] was 34.7 µM (active) each time.
In the case of `COc1ccccc1N1CCN(CC(O)COc2cccc3ccccc23)CC1` (stereo not given), the Potency entry in [1], in assay [2], in [4], in assay [5], in [6] and in [7] was “inactive” throughout. For the same compound, the Potency entry in [8] was “inactive”. The Potency in assay [3] was 26.8 µM (active).
Regarding `CC(CC1c2ccccc2CCc2ccccc21)CN(C)C` (stereo not given), the Potency result in assay [1], in [2], in assay [4], in assay [5], in assay [9] and in assay [6] was “inactive” in each case. The Potency entry in assay [7], in [10] and in [8] was “inactive” each time.
For the compound `O=Cc1c2ccccc2c(Cl)c2ccccc12`, the Potency entry in [1], in assay [2], in [3], in [4], in assay [5] and in assay [6] was “inactive” each time. Moreover, the Potency result in assay [7], in assay [10] and in assay [8] was “inactive” throughout.
